# esBAF inh: blocks esBAF chromatin remodeling in mouse ES cells. reporter increase, % at 12.5 µM. Bmi1-luciferase knock-in reporter, 24 h; 100% = twice the neutral-well signal. hit rate 2% among 350,000; in the data active means activation above about 40%; inconclusive means no clear call, values can overlap the other calls;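 further: 0% = median of the plate's neutral control wells and 100% = double that signal; a rise in the Bmi1 reporter signal indicates esBAF inhibition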
# AF4-AF9 inh: MLL-AF4/AF9 protein interaction inhibition; inhibition, % at 10 µM; P42568; hit rate 0.47% among 350,000; AlphaScreen, biotin-AF4 peptide binding to FLAG-AF9;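 active means every replicate reaching a set inhibition limit, whatever the replicate mean, cut at about 25% in these data; inconclusive means mean inhibition reaches that limit but some replicates miss it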;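 further: 0% = plate neutral control median and 100% = total signal loss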
# Target sequence (P42568 whole entry, looked up): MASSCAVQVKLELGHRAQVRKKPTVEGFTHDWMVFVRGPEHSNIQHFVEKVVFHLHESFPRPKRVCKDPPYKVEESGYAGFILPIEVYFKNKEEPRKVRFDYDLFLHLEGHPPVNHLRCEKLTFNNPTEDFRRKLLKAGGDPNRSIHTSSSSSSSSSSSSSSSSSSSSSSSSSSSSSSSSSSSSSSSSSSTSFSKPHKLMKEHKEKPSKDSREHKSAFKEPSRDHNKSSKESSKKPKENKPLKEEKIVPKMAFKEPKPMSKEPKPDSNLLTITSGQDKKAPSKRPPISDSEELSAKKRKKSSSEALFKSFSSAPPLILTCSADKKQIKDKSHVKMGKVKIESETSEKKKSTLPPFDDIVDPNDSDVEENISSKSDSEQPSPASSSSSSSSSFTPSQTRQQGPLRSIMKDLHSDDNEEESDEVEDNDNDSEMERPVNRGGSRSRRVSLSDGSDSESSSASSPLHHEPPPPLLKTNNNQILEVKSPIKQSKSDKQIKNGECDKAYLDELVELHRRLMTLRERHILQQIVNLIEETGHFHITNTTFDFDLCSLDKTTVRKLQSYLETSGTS
# Wnt act: Wnt/beta-catenin pathway activation; Wnt/beta-catenin reporter cell assay, activator, plate reader; activation, % at 9.35 µM; hit rate 1.2% among 300,000; AID 743398; in the data active means activation above about 30%, passing the limit was not always enough; inconclusive means no clear call, values can overlap the other calls;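 further: 0% = neutral control wells and 100% = positive control wells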
# MITF TRPM1 HTS: activators of MITF-driven TRPM1 promoter activity in SK-MEL-5 cells; SK-MEL-5 TRPM1-promoter luciferase, 24 h; % of positive control, neutral wells = 0; activation, % at 12.5 µM; hit rate 0.75% among 300,000; AID 588334;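 active means mean activation of at least 80% with every replicate also reaching 80%; inconclusive means mean reaches 80% but some replicate falls short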;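 further: 0% = neutral control wells and 100% = parthenolide positive control wells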
# rRNA inh HTS: selective bacterial rRNA inhibition in E. coli; AID 720706; GFP signal change (wild-type ribosome), % (concentration not given with the values); E. coli WT GFP vs humanized-ribosome RFP mutants, fluorescence, 24 h; stronger effect = lower value; DMSO median 0, no signal -100; hit rate 1.6% among 350,000;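 active means significant combined selectivity score with lowered wild-type GFP, culture density cut under 30%, mutant RFP and density less affected; inactive means any of these conditions unmet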
# * hit, by the source's call; ? = inconclusive; . = not tested or not shown. A selection: hits, their analogues and other compounds. The true share with any hit is near 3.7%.
SMILES,esBAF inh,AF4-AF9 inh,Wnt act,MITF TRPM1 HTS,rRNA inh HTS
CCCCCC(=O)NNC(=O)Nc1ccccc1,.,.,.,-9.4,.
O=S(=O)(Nc1ccc2nc(C(F)(F)F)[nH]c2c1)c1ccccc1,2.8,.,.,-13.2,.
COc1ccccc1OCCn1cc(/C=N/NC(=O)c2ccncc2)c2ccccc21,-2.1,4.1,0.7,-3.0,-27.9*
COc1cc(NC(=O)c2ccc(N3CCCC3=O)cc2)cc(OC)c1,59.0*,1.0,-2.1,61.7,3.8
CCOC(=O)C(=O)c1c(-c2ccccc2)nc2ccccn12,.,-2.1,-0.9,-20.9,-9.6
O=C(COC(=O)c1cc([N+](=O)[O-])ccc1N1CCOCC1)Nc1ncc(Cl)cc1Cl,-5.1,6.4,-2.3,6.6,3.4
COc1ccc(NC(=S)Nc2ccc3cn[nH]c3c2)cc1,12.9,-22.3,12.5,8.4,2.5
CCOC(=O)CNC(=S)N(Cc1ccccc1)Cc1cccs1,-3.2,-4.0,-1.8,1.3,-26.4*
CN1CCN(C(=O)C[C@@H]2CC[C@@H]3[C@H](COC[C@@H](O)CN3S(=O)(=O)c3cccc(Cl)c3)O2)CC1,-7.7,-3.7,.,.,7.0
COc1cccc(-c2csc(NC(=O)C3CC3)n2)c1,61.1*,-0.1,?,119.5*,-25.8
O=C(c1ccccc1)N(C(=O)c1ccccc1)N1CCCC1,-8.3,-1.8,-2.8,18.6,-6.2
COC(=O)Cc1[nH]nc2c1C(c1ccc(O)c(OC)c1)C(C#N)=C(N)O2 (stereo not drawn),-6.8,29.5*,-2.7,5.0,0.6
COc1cc(C(=O)N2CCN(C(=O)CC(C)C)CC2)cc(OC)c1OC,-5.0,0.9,-1.6,-2.8,6.0
C[C@H](NC(=O)Cc1cccc2ccccc12)C(=O)NCc1ccccc1,.,-0.1,1.3,-3.6,-31.6*
COc1cc(/C=C/C(=O)NCCc2ccc(S(N)(=O)=O)cc2)ccc1OCC#N,.,1.4,-1.6,-9.6,-25.8*
CCN(CC(=O)Nc1ccc(C(=O)OC)cc1)Cc1ccccc1,-9.0,0.3,.,14.3,6.6
CCC(CC)C(=O)Nc1cccc(C(=O)Nc2nccs2)c1,0.1,.,.,.,.
O=[N+]([O-])c1ccc(NN=Cc2ccc3c(c2)OCO3)nc1,93.3*,3.9,-3.1,78.2,18.9
O=C(COC(=O)c1ccc(Br)cc1)NCc1ccccc1,.,.,.,11.1,.
CC(=O)Nc1ccc(NC(=O)C(C)OC(=O)C23CC4CC(CC(Cl)(C4)C2)C3)cc1 (stereo not drawn),2.2,8.3,-3.1,-4.3,-25.9*
CCCCNC(=O)C1(C)CCCCN1C(=O)c1c(C)noc1C (stereo not drawn),3.7,-4.0,32.7*,.,3.3
CCCCNC(=O)c1ccc2c(OCC)n(CCCC)nc2c1,-6.0,1.8,-3.5,-1.4,0.9
Cc1cccc(NC(=S)Nc2cccc3ccccc23)c1,35.1,1.2,3.4,-19.5,-1.5
CN1CCC/C1=C1/C(=O)N(c2ccccc2)N=C1NC(=O)Nc1cccc(Cl)c1,.,4.6,-0.7,-18.1,-31.2*
CCN(C[C@@H]1N[C@@H](CO)[C@@H]1c1ccc(-c2ccc(F)cc2)cc1)C(=O)COC,3.7,4.3,.,.,0.5
SMILES,esBAF inh,AF4-AF9 inh,Wnt act,MITF TRPM1 HTS,rRNA inh HTS
COc1cccc(CSc2nc3ccccc3[nH]2)c1,54.4*,-0.2,59.2*,73.7,.
CCc1noc(C)c1C(=O)NC1CCCc2c1cnn2-c1cc(C)cc(C)c1 (stereo not drawn),27.1,-2.9,4.3,12.7,0.0
COc1ccc(C(=O)NNC(=O)CNC(=O)C2CCCCC2)cc1,-7.9,-0.6,-2.4,5.1,.
O=C(c1ccc(-c2ccccc2Cl)o1)N1CCC1,84.2*,-5.7,19.7,?,-16.3
COc1cccc(C(=O)Nc2nc(-c3ccncc3)cs2)c1,.,-0.5,.,2.8,5.2
CN1N=C2c3ccccc3CCCC2C1c1ccc(F)cc1 (stereo not drawn),20.1,3.6,0.6,13.6,-40.0*
O=C(CCCCCn1c(=S)[nH]c2ccc(N3CCOCC3)cc2c1=O)NCc1ccc(Cl)cc1,-2.6,-0.7,-8.1,-16.1,-24.5*
O=C(Nc1cnccn1)Nc1ccccc1F,.,-0.7,3.5,17.7,-0.2
COc1ccccc1C(=O)Nc1nc2cc3c(cc2s1)OCO3,57.5*,-15.4,-1.1,65.5,5.9
C[C@H](CO)N1C[C@H](C)[C@H](CN(C)Cc2ccc(-c3ccccc3)cc2)Oc2ccc(NC(=O)CCN3CCOCC3)cc2CC1=O,0.6,9.9,.,.,-1.6
COc1ccc(-c2nc(-c3ccccc3OC)no2)cc1OC,55.5*,.,.,.,.
CN(Cc1ccsc1)C(=O)CCc1nnc(CCCc2ccccc2)o1,?,-0.8,32.9*,75.6,2.5
O=C(C[C@@H]1CC[C@@H]2[C@H](COC[C@H](O)CN2C(=O)c2ccccc2F)O1)N1CCCCC1,-2.7,-0.2,.,.,-0.4
O=C(Nc1cccc(Cl)c1)c1ccc2ncsc2c1,48.5*,-2.3,17.0,46.5,-15.2
Cn1c(SCc2ccccc2)nnc1-c1ccc2c(c1)OCO2,51.7*,.,-4.7,10.8,.
CN(c1ccccc1)S(=O)(=O)c1ccc(C(=O)N2CCN(c3ccccc3F)CC2)cc1,-2.5,4.4,-1.8,-4.5,-20.0
Cc1ccc(Cn2nc(-c3ccccc3)nc2-c2ccccc2)cc1,36.4,.,55.3*,63.0,.
CCOC(=O)C1CCCN(C(=O)c2csc(-c3ccc4c(c3)CCO4)n2)C1 (stereo not drawn),-2.2,1.9,4.8,19.3,-40.9*
O=C(CC1SC(=O)N(Cc2ccccc2)C1=O)Nc1nccs1 (stereo not drawn),.,1.1,-0.6,-1.8,7.6
O=C(NNC(=O)c1cc2ccccc2cc1O)Nc1ccccc1F,8.6,-1.5,0.8,3.4,-2.4
C[C@H]1CN([C@@H](C)CO)C(=O)c2cc(NC(=O)NC3CCCCC3)ccc2O[C@@H]1CN(C)Cc1ccccc1,3.3,1.6,.,.,-0.2
C[C@H](CO)N1C[C@H](C)[C@@H](CN(C)S(=O)(=O)c2cn(C)cn2)OCCCC[C@H](C)Oc2ccc(NC(=O)Nc3ccc4c(c3)OCO4)cc2C1=O,44.5*,1.3,.,.,-3.4
Cc1nnc(OCc2nc3ccccc3n2C)c2ccccc12,13.6,.,4.0,8.3,.
O=C1CCCc2ccc3ccccc3c21,-8.5,0.9,3.0,-3.1,.
CCOc1ccc(/C=N/n2cc(-c3ccccc3)[nH]c2=S)cc1,44.8*,-1.7,18.0,1.3,-13.6
SMILES,esBAF inh,AF4-AF9 inh,Wnt act,MITF TRPM1 HTS,rRNA inh HTS
CN1OC[C@@H]2CN(C(=O)c3cccc4ccccc34)[C@H](c3ccccc3Br)C[C@@H]21,0.9,5.7,-1.6,.,-5.3
Cc1ccccc1Nc1nnc(SCC(=O)c2c(N)n(C)c(=O)n(C)c2=O)s1,.,0.9,-2.7,-3.6,5.5
Oc1ccc(/C=N/Nc2ccc(Cl)nn2)cc1O,30.0,1.3,7.5,47.2,5.7
CCc1nc2ccccc2[nH]1,1.6,3.2,0.8,-10.0,-0.7
CCOC(=O)c1cc(-c2ccccc2C)nn1Cc1cc(CC)no1,38.6,.,8.2,58.3,-10.3
CNC[C@@H]1Oc2ccc(NS(=O)(=O)c3cn(C)cn3)cc2C(=O)N([C@@H](C)CO)C[C@H]1C,-1.6,-5.7,.,.,6.8
